Records with an inconclusive call do not appear. A call without a number means that no potency is given here. Values without a mark were called inactive. Active and inactive are the calls of the source. The call rests on the fitted dose curve; in most records, active means well fitted inhibition curve with a large enough effect in the repeat runs; inconclusive means weak or mixed curves; inactive means no such curve, though single readings can be large or run the other way.
Potency means the concentration at half of the fitted maximal effect.

Sequence of Cytochrome P450 1A2 (Homo sapiens) (P05177 whole entry, looked up): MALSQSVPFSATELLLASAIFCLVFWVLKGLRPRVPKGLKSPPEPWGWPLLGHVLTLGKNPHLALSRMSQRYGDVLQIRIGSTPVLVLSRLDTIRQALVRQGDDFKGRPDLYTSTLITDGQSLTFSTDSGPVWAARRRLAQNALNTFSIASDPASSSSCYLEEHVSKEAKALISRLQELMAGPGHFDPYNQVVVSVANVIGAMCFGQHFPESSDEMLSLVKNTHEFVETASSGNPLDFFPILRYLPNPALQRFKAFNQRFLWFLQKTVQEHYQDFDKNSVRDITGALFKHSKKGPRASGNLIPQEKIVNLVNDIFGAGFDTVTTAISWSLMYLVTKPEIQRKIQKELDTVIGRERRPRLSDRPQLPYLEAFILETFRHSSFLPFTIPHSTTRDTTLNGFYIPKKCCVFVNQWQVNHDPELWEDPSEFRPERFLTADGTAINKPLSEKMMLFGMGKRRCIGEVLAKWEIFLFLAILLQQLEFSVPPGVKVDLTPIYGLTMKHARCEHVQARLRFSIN

The experiment addresses Cytochrome P450 1A2 (Homo sapiens) (UniProt P05177). The experiment is described as follows: Cytochrome P450 Family 1 Subfamily A Member 2 (CYP1A2) small molecule antagonists: luciferase reporter qHTS assay (AID 1671199). Further: nearly all actives have a fitted effect of over 50% in size. The following applies: P450-Glo CYP1A2 enzyme, luciferin luminescence, 1 h; series mostly up to 115 µM. The text has this:
National Center for Advancing Translational Sciences [NCATS]
U.S. Environmental Protection Agency [EPA]
National Institutes of Environmental Health Sciences [NIEHS]
National Toxicology Program [NTP]
U.S. Food and Drug Administration [FDA]
Cytochrome P450 (CYP) enzymes are membrane-bound hemeproteins that play a key role in metabolism of drugs and xenobiotics. Evaluation of the effect of chemicals on CYP isozymes is useful to minimize the adverse drug reactions and toxicities in drug development process. Tox21 chemicals were tested for their effect on CYP enzyme activities by using P450-Glo (TM) screening systems (Promega Corporation, Madison, WI). These systems provide a luminescent method containing proluciferin substrates and are converted to luciferin products by CYP isozymes. The luciferin products formed are detected with a luciferin detection reagent, and the amount of light produced is proportional to CYP activity. P450-Glo (TM) CYP1A2 screening system (Catalog. No. V9770) was used to detect the compounds that interfere in CYP1A2 activity. The positive control compound used for CYP1A2 assay is furafylline (Sigma-Aldrich, St. Louis, MO).
Tox21 Assay Protocol Summary:
Two ul of enzyme-substrate mix was dispensed into medium binding white/solid 1536-well plates (Greiner Bio-One North America Inc., Monroe, NC) using a BioRaptr Flying Reagent Dispenser (FRD, Beckman Coulter, Brea, CA). Compounds dissolved in DMSO and positive control (furafyllline) were transferred to the assay plates at 23 nl using a Pintool station (Wako, San Diego, CA). The assay plates were incubated at room temperature for 10 min. Then 2 ul of NADPH regeneration solution was added to each well of the assay plates using an FRD and incubated at room temperature for 1 h. The reaction was stopped by adding 4 ul of detection reagent using an FRD and after 20 min incubation at room temperature the luminescence signal was measured using a ViewLux plate reader (Perkin Elmer, Shelton, CT). Data were expressed as relative luminescence units.
For the compound `COC(=O)c1cc(Cl)c(NC(C)=O)cc1OC`, the Potency was 2.45 µM (active).

Regarding `Clc1cc(Cl)c(Cl)c(Cl)c1Cl`, the Potency entry was “inactive”.

On to `O=C(c1ccccc1)c1cccc(O)c1`, for which the Potency is 36.2 µM (active).

For the compound `CCN1CCN(C(=O)N[C@@H](C(=O)N[C@@H]2C(=O)N3C(C(=O)O)=C(CSc4nnnn4C)CS[C@H]23)c2ccc(O)cc2)C(=O)C1=O`, the Potency result is “inactive”.

As to `CCCCC(CC)COC(=O)CC#N` (stereo not given), the Potency was 35.6 µM (active).

With `C=CCN(CC=C)CC=C`, the Potency entry was “inactive”.

Consider `CCCCCC(=O)CC`, for which the Potency entry is “inactive”.

Regarding `C[Si](C)(C)O[Si](O)(O)O`, the Potency entry was “inactive”.

Consider `CCCCCCCOC(C)=O`, for which the Potency result is “inactive”.

In the case of `Clc1ccc2c(c1)Nc1ccccc1S2`, the Potency is 0.347 µM (active).

`C[n+]1ccccc1/C=N/O`: the Potency result was “inactive”.

Turning to `CN(C)c1ccncc1`, the Potency entry is “inactive”.

With `c1coc(Cn2cccc2)c1`, the Potency result was “inactive”.

On to `CCO/C=C1\N=C(c2ccccc2)OC1=O`, for which the Potency was 35.5 µM (active).

For `CC(C)(C)c1ccc(C(=O)CCCCl)cc1`, the Potency was 12.3 µM (active).

Regarding `C=C(C)C(=O)OCCOC1CC2CC1C1C=CCC21` (stereo not given), the Potency was 42.9 µM (active).

`CN(C)CCc1c[nH]c2ccc(C[C@H]3COC(=O)N3)cc12`: the Potency result was “inactive”.

`C=C(C)C(=O)OCCCC`: the Potency result is “inactive”.

For `CCCc1ccc(O)c(OC)c1`, the Potency is 31.7 µM (active).

`NNC(=O)OCc1ccccc1`: the Potency was 15.9 µM (active).

For the compound `CCOC(=O)c1ccc(N(C)C)cc1`, the Potency was 5.03 µM (active).

On to `NS(=O)(=O)c1cc2c(cc1C(F)(F)F)NCNS2(=O)=O`, for which the Potency result is “inactive”.

In the case of `CC(C)C(C)C`, the Potency result was “inactive”.

For `COC(=O)c1ccccc1Cl`, the Potency result was “inactive”.

Take `Cc1cc(=O)oc2cc(O[C@@H]3SC[C@@H](O)[C@H](O)[C@H]3O)ccc12`: the Potency entry is “inactive”.

With `C[C@H]1COc2c(C3(N)CC3)c(F)cc3c(=O)c(C(=O)O)cn1c23`, the Potency entry is “inactive”.

With `NNC(=O)CCCCC(=O)NN`, the Potency is 31.7 µM (active).

As for `CCc1ccc(CC)cc1`, the Potency entry is “inactive”.

For the compound `Cc1cc2c(cc1CC(=O)c1sccc1S(=O)(=O)Nc1onc(C)c1Cl)OCO2`, the Potency is 3.23 µM (active).

For `CC(C)(C)OC(=O)c1ccccc1C(=O)O`, the Potency result was “inactive”.

`O=C1Nc2ccccc2C1=O`: the Potency is 39.6 µM (active).

As for `C[C@@H]1CCC[C@H](C)N1CCCC(O)(c1ccccc1)c1ccccn1` (stereo not given in full), the Potency result was “inactive”.

For the compound `C[C@@H]1NC(=O)[C@@H](N)CNC(=O)[C@H](C2CCNC(N)=N2)NC(=O)/C(=C/NC(N)=O)NC(=O)[C@H](CNC(=O)C[C@@H](N)CCCN)NC1=O` (stereo not given in full), the activity change, negative = inhibition is 10.4% [at 0.435 µM].

`O=C(O)CCCCCCCCCC(=O)O`: the Potency result is “inactive”.

Regarding `CC(=O)c1ccc(O)c(C(N)=O)c1`, the Potency result was “inactive”.

In the case of `CCCC(=O)CC`, the Potency is 20.6 µM (active).

`CCCCC(O)/C=C(C)/C=C/C=C/C(=O)N1CCCC1=O` (stereo not given): the Potency result was “inactive”.

As to `c1cc2ccc3ccc4ccc5cccc6c(c1)c2c3c4c56`, the Potency was 0.2 µM (active).

Regarding `CC(C)(C)C(=O)CCc1ccc(Cl)cc1`, the Potency is 22.4 µM (active).

On to `Cc1ccc(NC(N)=O)cc1`, for which the Potency was 40.2 µM (active).

The record behind these values is PubChem BioAssay (Tox21).
